# Test results as given in PubChem BioAssay AID1619 (SRMLSC, 2009).
# Among all 220,000 compounds or so, about 830 (0.38%) were called active. Only a sample is shown. Measured potencies and affinities stand elsewhere. Values without a mark were called inactive.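 Rule for the calls: active = compound inhibiting the enzyme by more than half at any dose during confirmatory dose-response retesting; inconclusive = strong single-dose inhibitors picked by rank but not retested; inactive = the rest.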
# Target: Leucine aminopeptidase (Plasmodium falciparum (isolate 3D7)) (UniProt Q8IL11)
# Sequence (Q8IL11 whole entry, looked up): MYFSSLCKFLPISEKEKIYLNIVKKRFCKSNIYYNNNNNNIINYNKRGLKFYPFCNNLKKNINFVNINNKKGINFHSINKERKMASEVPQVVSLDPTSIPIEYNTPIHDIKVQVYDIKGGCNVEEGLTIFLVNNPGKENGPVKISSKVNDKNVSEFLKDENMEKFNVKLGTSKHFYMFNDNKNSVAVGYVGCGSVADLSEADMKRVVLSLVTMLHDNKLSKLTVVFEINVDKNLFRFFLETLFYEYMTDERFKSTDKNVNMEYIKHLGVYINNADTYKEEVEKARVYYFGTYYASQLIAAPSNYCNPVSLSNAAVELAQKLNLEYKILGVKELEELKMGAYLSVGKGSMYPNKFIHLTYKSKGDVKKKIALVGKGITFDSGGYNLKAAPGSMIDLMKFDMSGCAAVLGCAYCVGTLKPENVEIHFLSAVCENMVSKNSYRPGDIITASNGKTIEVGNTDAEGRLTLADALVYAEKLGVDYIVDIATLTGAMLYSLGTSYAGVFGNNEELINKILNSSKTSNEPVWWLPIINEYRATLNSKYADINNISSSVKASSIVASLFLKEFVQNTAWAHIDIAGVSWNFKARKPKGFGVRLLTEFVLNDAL
# Assay: P. falciparum M17LAP inhibitors, primary screen, biochemical, fluorogenic H-Leu-NHMec substrate, 1536-well (AID 1619);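 note: plate controls were full reaction with DMSO carrier for no effect and no enzyme background for full effect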
# Conditions: recombinant M17LAP, H-Leu-NHMec fluorogenic kinetic assay; at 30 µM; active compounds read high
row,Structure (SMILES),inhibition [%]
1,CCOC(=O)c1ccc(NC(=O)CSc2nc(SC)ns2)cc1,4.11
2,COc1ccc(C(=O)CNc2ccc(C)cc2C)cc1,-4.8
3,O=C(CSc1nc2nn(-c3ccccc3)c(=O)c-2c2n1CCCCC2)NCCc1ccccc1,-13.9
4,O=C(Nc1cc2c(oc1=O)CCCC2=O)c1ccccc1,1.43
5,COc1cccc(C2C(C(=O)Nc3ccccc3)=C(C)N=c3s/c(=C/c4ccc(OCC(=O)O)cc4)c(=O)n32)c1 (stereo not given),55.7
6,CC1=C(C(=O)Nc2ccccc2)C(c2ccc(Cl)cc2)n2c(s/c(=C/c3cccc(OCC(=O)O)c3)c2=O)=N1 (stereo not given),4.09
7,N=C1N(/N=C/c2ccccc2)C(=Nc2ccccc2)C(=S)N1c1ccccc1,16.1
8,O=C1CC(N2CCC(c3nc4ccccc4s3)CC2)C(=O)N1Cc1ccccc1 (stereo not given),-10.9
9,CCN(c1ccccc1)S(=O)(=O)c1ccc2[nH]c(=O)[nH]c2c1,-1.87
10,Cc1cccc(N(C)S(=O)(=O)c2ccc3[nH]c(=O)c(=O)[nH]c3c2)c1,53.7
11,O=C(CSc1ccc2nnc(-c3ccccn3)n2n1)Nc1ccc2c(c1)OCO2,7.14
12,CCOC(=O)N1CCC(NC(=O)C2CCCN(S(C)(=O)=O)C2)CC1 (stereo not given),5.41
13,COCCOC(=O)C1=C(C)NC(=O)NC1c1c(F)cccc1Cl (stereo not given),-12.3
14,O=C(Cn1cc([N+](=O)[O-])cn1)Nc1cccnc1,1.1
15,Cc1sc(NC(=O)c2cccs2)c(C(=O)OC(C)C)c1C,9.67
16,COC(=O)c1c(NC(=O)C2CC=CCC2C(=O)O)sc(C(N)=O)c1C (stereo not given),51.5
17,CC(=O)Nc1sc(C)c(C)c1C(=O)OC(C)C,14.2
18,CCOC(=O)c1c(NC(=O)C2CC=CCC2C(=O)O)sc(C)c1CC (stereo not given),5.22
19,COc1ccc(CCNC(=O)C2CC(=O)N(c3ccc(Br)cc3)C2)cc1OC (stereo not given),3.2
20,Cc1ccnc2ccc(SC(F)(F)F)cc12,1.01
21,Cc1cc(C(F)(F)F)nc(SCC(=O)Nc2ccccc2)n1,-7.44
22,COC(=O)c1cccc(NC(=O)CSc2nnc(C)n2C)c1,12.6
23,CCOC(=O)c1ccc(NC(=O)CN2C(=O)C3C4C=CC(C4)C3C2=O)cc1 (stereo not given),28.7
24,CC(=O)c1cccc(NC(=O)CN2C(=O)C3C4C=CC(C4)C3C2=O)c1 (stereo not given),31.7
25,COc1cccc(NC(=O)CSc2nc(N)cc(N)n2)c1,47.2

row,Structure (SMILES),inhibition [%]
1,Cc1cccc(NC(=O)CSc2nc(N)cc(N)n2)c1,34.4
2,Cn1ccnc1SCC(=O)Nc1cccc(C(F)(F)F)c1,15.9
3,COC(=O)c1cccc(NC(=O)COC(=O)CSc2nc(C)cc(C)n2)c1,5.31
4,CCCNC(=O)Nc1ccc(C(F)(F)F)cc1,6.33
5,CC1(C)CC(=O)c2cnc(NC(=O)CSc3nc4ccccc4o3)nc2C1,8.26
6,NC(=O)c1cc(-c2ccncc2)nc2ccc(Cl)cc12,8.6
7,Cn1c(=O)n(C)c2cc(S(=O)(=O)Nc3ccccc3O)ccc21,-0.99
8,C/C(=C1/SC(N2CC(C)OC(C)C2)=NC1=O)c1ccccc1 (stereo not given),1.49
9,Cc1ccc(S(=O)(=O)Nc2nc(C)cc(NCCN)n2)cc1,-5.52
10,CCOC(=O)N1CCN(CCC(=O)Nc2ccc(OC)cc2)CC1,5.12
11,Cc1cc(C)c(S(=O)(=O)Nc2cccc3nsnc23)c(C)c1,3.04
12,Cc1ccc2nsnc2c1S(=O)(=O)Nc1cccc2nsnc12,2.26
13,COC(=O)c1cc(C#N)c(NCc2ccccc2)nc1C,-1.82
14,Cc1nn(C)cc1CN(C)C(=O)c1cc(COc2ccc(F)cc2F)on1,-16.1
15,O=C1OCC2OC(O)C(O)C(O)C2OC(=O)c2cc(O)c(O)c(O)c2-c2c(O)c(O)c3oc(=O)c4c(c(O)c(O)c5oc(=O)c2c3c54)-c2c1cc(O)c(O)c2O (stereo not given),20.8
16,COc1cccc(NC(=O)Cn2c(=O)n(CCC(=O)NCc3ccco3)c(=O)c3ccccc32)c1,-7.32
17,CCn1c(N2CCN(CC(=O)c3c(C)n(C)c4ccccc34)CC2)nc2c1c(=O)[nH]c(=O)n2C,16.3
18,CN(Cc1nc(Cc2ccccc2F)no1)CC1(N2CCOCC2)CCCCC1,-3.08
19,CN(Cc1cc2ccccc2[nH]c1=O)C(=O)COc1ccccc1,-2.37
20,O=C1C2CC=C(Cl)CC2C(=O)N1CCc1ccccc1 (stereo not given),51.8
21,O=C1C2CC=C(Cl)CC2C(=O)N1CCC[n+]1ccccc1 (stereo not given),-3.64
22,CCOC(=O)N1CCN(C(c2ccc(F)cc2)c2sc3nc(C)nn3c2O)CC1 (stereo not given),-1.83
23,CC(=O)c1c(O)c(C)c(-c2ccccc2)n(-c2ccccc2)c1=O,31.5
24,C=CCO/N=C(\C)c1c(O)c(C)c(-c2ccccc2)n(-c2ccccc2)c1=O,54
25,C/C(=N/O)c1c(O)c(C)c(-c2ccccc2)n(-c2ccccc2)c1=O,46.8

row,Structure (SMILES),inhibition [%]
1,CCO/N=C(/C)c1c(O)c(C)c(-c2ccccc2)n(-c2ccccc2)c1=O,45.5
2,COc1cc(/C=N/NC(=O)c2sc(N)c(C#N)c2C)ccc1O,3.64
3,COc1ccc(Cn2c(SC)nc3ccccc32)cc1[N+](=O)[O-],-7.5
4,CCCn1nnc(NC(=O)c2ccc(Br)cc2)n1,-4.35
5,Cc1ccsc1/C=N/NC(=O)CSCc1ccc(Cl)cc1,3.08
6,Cc1cc(C)c(S(=O)(=O)Nc2c(C)[nH]c(=O)[nH]c2=O)c(C)c1,-3
7,Cc1cccc2cc(CN(Cc3ccc(F)cc3)C(=O)N3CCOCC3)c(=O)[nH]c12,6.9
8,CC1CCCC(C)N1C(=O)CSc1nnc(NC(=O)c2cccs2)s1 (stereo not given),35.8
9,O=C(Cc1cccs1)Nc1nnc(SCC(=O)N2CCCCC2)s1,4.31
10,CN1/C(=C\C(=O)CSc2nnc(N)s2)C(C)(C)c2ccccc21,30.2
11,CN1/C(=C\C(=O)CSc2nnc(NCc3ccccc3)s2)C(C)(C)c2ccccc21,-5.09
12,COc1ccccc1Nc1nnc(SCC(=O)N2CCCC2)s1,28.9
13,COc1cccc(Nc2nnc(SCC(=O)N3CCOCC3)s2)c1,31.6
14,COc1ccc(NC(=O)COC(=O)C2=COCCO2)cc1OC,-5.64
15,O=C(CN1CCCCC1)NC(=O)NCc1ccccc1,-1.39
16,C=CCNC(=O)C(=O)c1cccn1-c1ccsc1C(=O)OC,1.96
17,CCOP(=O)(OCC)C(Nc1cccc([N+](=O)[O-])c1)c1ccccc1 (stereo not given),-1.19
18,CC(C)CSc1nnc2[nH]c(=O)cc(N)n12,-1.75
19,CCOC(=O)c1oc2cc(O)ccc2c(=O)c1-c1ccc(OC)cc1,14.6
20,COC(=O)N/N=C/c1c[nH]c2ccccc12,14.5
21,Fc1c(F)c(F)c(N/N=C/c2c[nH]c3ccccc23)c(F)c1F,-1.25
22,COc1cccc(NC(=O)Nc2nnc(CC(=O)NCc3ccccc3)s2)c1,8.42
23,COc1ccc(NC(=O)CSc2ncc(-c3ccc(F)cc3)n2Cc2ccco2)cc1,-16.2
24,CCCOC(=O)c1c(NC(=O)C2CCCO2)sc(C(=O)OC)c1C (stereo not given),8.59
25,CC1CCCCN1C(=O)CSc1nc(-c2ccccc2)cn1N (stereo not given),14.6

row,Structure (SMILES),inhibition [%]
1,O=C(CSc1nc(O)cc(=O)n1-c1ccccc1)Nc1ccccn1,14.8
2,COc1ccc(-c2ccnc(SCC(=O)Nc3ccccn3)n2)cc1,7.81
3,Cc1cc(-c2ccccc2)nc(SCC(=O)N2CCCC2)n1,1.7
4,O=C(N1CCC(O)(c2cccnc2)CC1)C12CC3CC(CC(C3)C1)C2,3.02
5,Cc1oc(C(C)(C)C)cc1C(N)=O,5.9
6,Cc1c(N(C(=O)CNC(=O)c2ccccc2)C2(C(=O)NC3CCCCC3)CCCCC2)c(=O)n(-c2ccccc2)n1C,-1.39
7,Clc1ccc(Nc2ccc(-n3ccnc3)nn2)cc1Cl,2.24
8,Cc1cc(C(=O)NCc2cccs2)n(-c2ccccc2)n1,-1.13
9,COc1ccccc1NC(=S)NC(=O)c1c(-c2ccccc2Cl)noc1C,-2.71
10,CC(C)NC(=O)/C(C#N)=C/c1ccc(N(C)C)o1,48.4
11,CC(C)NC(=O)/C(C#N)=C\c1ccc(N(C)C)o1,38
12,Cc1nn(CC(=O)N2CC(=O)Nc3ccccc32)c(C)c1[N+](=O)[O-],1.29
13,CCOC(=O)c1sc(NC(=S)NC(=O)C2CCCC2)cc1C,-3.81
14,O=C(O)C1CCCN(S(=O)(=O)c2ccc(Br)s2)C1 (stereo not given),-0.9
15,O=C(O)/C=C/c1cn(Cc2ccccc2)nc1-c1ccccc1,22.2
16,Cc1ccc(-c2nn(Cc3ccccc3)cc2/C=C/C(=O)O)cc1,38.8
17,O=C(O)/C=C/C(=O)Nc1ccc(Oc2ccccc2)cc1,-0.33
18,O=C(O)/C=C\C(=O)Nc1ccc(Oc2ccccc2)cc1,15
19,CCS(=O)(=O)N1CCC(C(=O)NCc2ccc(OC)cc2)CC1,5.05
20,O=C(O)CSc1nc(-c2ccccc2)nc2c1oc1ccccc12,28.6
21,CCC(C)[C@H](Nc1nc(-c2ccccc2)nc2c1oc1ccccc12)C(=O)O (stereo not given in full),51.5
22,CCc1nc(N[C@H](C(=O)O)C(C)C)c2oc3ccccc3c2n1,3.02
23,Cc1nc(SCC(=O)O)c2oc3ccccc3c2n1,1.07
24,CCOC(=O)C1CCN(c2nc(-c3ccccc3)nc3c2oc2ccccc23)CC1,41.7
25,NC(=O)C1CCN(c2nc(-c3ccccc3)nc3c2oc2ccccc23)CC1,-0.35
